ALDH1A1 inh: qHTS Assay for Inhibitors of Aldehyde Dehydrogenase 1 (ALDH1A1); Purified ALDH1A1, NADH fluorescence, propionaldehyde substrate; Potency, µM (highest dose often 75.3 µM), without a hit: at the top dose activity, negative = inhibition, hits mostly inhibitors; 220,000 compounds, 7.3% hits; active means well fitted inhibition curve with a large enough effect, not every such curve was filed as active; inconclusive means small, poorly fitted or top-dose-only effect, or another doubt; inactive means no such curve, though single readings can be large or run the other way;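 further: potency means the concentration at half of the fitted maximal effect; plate controls were no enzyme wells and a reference inhibitor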
Target sequence (P00352 whole entry, looked up): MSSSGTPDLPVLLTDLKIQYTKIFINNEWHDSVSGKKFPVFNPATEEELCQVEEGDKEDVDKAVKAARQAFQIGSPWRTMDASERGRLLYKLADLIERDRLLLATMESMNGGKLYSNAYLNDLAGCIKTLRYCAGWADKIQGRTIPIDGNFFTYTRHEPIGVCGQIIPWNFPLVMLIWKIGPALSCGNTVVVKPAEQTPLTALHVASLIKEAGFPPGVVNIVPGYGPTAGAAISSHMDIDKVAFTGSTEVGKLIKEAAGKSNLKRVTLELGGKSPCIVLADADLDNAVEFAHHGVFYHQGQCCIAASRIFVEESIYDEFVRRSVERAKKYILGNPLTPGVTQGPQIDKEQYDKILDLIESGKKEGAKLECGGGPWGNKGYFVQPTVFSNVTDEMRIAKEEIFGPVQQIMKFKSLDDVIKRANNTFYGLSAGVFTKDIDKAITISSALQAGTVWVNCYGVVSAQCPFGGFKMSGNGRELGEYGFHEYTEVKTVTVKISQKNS
PNC inhibitor: High Content Assay for Compounds that inhibit the Assembly of the Perinucleolar Compartment. activity change (PNC), negative = inhibition, % at 10 µM. 140,000 compounds, 3.1% hits. PC3M PTB-GFP, PNC prevalence imaging, 16 h; stronger effect = lower value;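 active means readout at or below -70, meaning at least 70% loss of cells showing the perinucleolar compartment, a nuclear body marking cancer cells; inconclusive means readout between -30 and a set limit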;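 further: plate controls were DMSO wells for no effect and camptothecin positive control wells for full effect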
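Compounds are pinned in duplicate onto adhered PC3M cells stably expressing GFP-tagged PTB and incubated 16 h at 37 C. Cells are then fixed, nuclei stained with Hoechst, and PNC-positive cells counted.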
12-hLO inh: qHTS Assay for Inhibitors of 12-hLO (12-human lipoxygenase); Polyunsaturated fatty acid lipoxygenase ALOX12 (Homo sapiens), P18054; purified 12-hLO, xylenol orange hydroperoxide absorbance; Potency, µM (doses to about 57.1 µM), for the others: top-dose activity change, negative = inhibition, hits mostly inhibitors; 150,000 compounds, 0.12% hits; AID 1452, 2008; further: potency means the concentration at half of the fitted maximal effect; nearly all actives have a fitted effect of over 55% in size
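Purified human 12hLO (150 nM), preincubated 15 min with compound, then 40 uM arachidonic acid for 30 min, room temperature, Hepes pH 7.0 with 0.01% Triton X-100. Hydroperoxide detected by ferrous iron/xylenol orange; 573/405 nm absorbance ratio gives reaction progress.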
HPGD inh: qHTS Assay for Inhibitors of HPGD (15-Hydroxyprostaglandin Dehydrogenase) | purified HPGD, NADH fluorescence kinetic, PGE2 substrate | 150,000 compounds, 4.3% hits | 15-hydroxyprostaglandin dehydrogenase [NAD(+)] (Homo sapiens), P15428 | Potency, µM, for the others: at the highest dose activity change, negative = inhibition, usual class: inhibitors; active means well fitted inhibition curve with a large enough effect, not every such curve was filed as active; inconclusive means small, poorly fitted or top-dose-only effect, or another doubt; inactive means no such curve, though single readings can be large or run the other way; further: potency means the concentration at half of the fitted maximal effect
Target sequence (P15428 whole entry, looked up): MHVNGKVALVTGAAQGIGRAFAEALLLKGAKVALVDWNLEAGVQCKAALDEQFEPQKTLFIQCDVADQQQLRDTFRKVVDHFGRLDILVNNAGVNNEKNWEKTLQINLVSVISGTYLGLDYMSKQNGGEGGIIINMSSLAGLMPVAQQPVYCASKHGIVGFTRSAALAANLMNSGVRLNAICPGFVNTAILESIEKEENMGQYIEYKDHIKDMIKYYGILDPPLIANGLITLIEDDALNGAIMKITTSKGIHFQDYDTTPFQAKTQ
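20 nM HPGD preincubated 15 min at room temperature with compound in 50 mM Tris-HCl pH 8, 0.01% Tween 20. Started with 1 mM NAD+ and 30 uM prostaglandin E2; NADH fluorescence (360/450 nm) read 5 times over 30-s intervals, last minus first.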
IMPase Li cell: qHTS Assay for Identifying the Cell-Membrane Permeable IMPase Inhibitors: Potentiation with Lithium. Potency, µM (top dose mostly 59.4 µM), for inactives: top-dose activity, negative = IMPase inhibition, usual class: inhibitors. AID 1457, 2008. CHO-M1 cells, IP1 TR-FRET (IP-One), carbachol + lithium. 210,000 compounds, 0.35% hits;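 further: IP1 builds up when IMPase is blocked and the TR-FRET signal falls; potency means the concentration at half of the fitted maximal effect; plate controls were basal vehicle for no effect and high inhibitor control for full effect; nearly all actives have a fitted effect of over 50% in size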
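CHO-M1, 2000 cells/well, 16–30 h culture; cpd + low Li+, 30 min 37C; lysis with d2-IP1/Eu-anti-IP1 Ab, 10 min RT; TR-FRET 665/620 ratio and 620 channel; AC50 via Hill.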
IMPase inh: qHTS Assay for Identifying the Cell-Membrane Permeable IMPase Inhibitors; inhibition (IP1 accumulation), % at 46.1 µM; CHO-M1 cells, IP1 accumulation, HTRF TR-FRET ratio; AID 901, 2007; 120,000 tested, under 10 active; active means well fitted curve in the direction sought with a large enough effect in the signal ratio, not every such curve was filed as active; inconclusive means small, poorly fitted or top-dose-only effect, or a change in a side signal; inactive means no such curve, though single readings can be large or run the other way; the % refers to the signal ratio;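 further: cells stimulated with carbachol in lithium chloride buffer; plate controls were DMSO basal wells for no effect and reference inhibitor wells for full effect; higher means more IMPase inhibition seen as more IP1 and lower FRET ratio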
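Measured: the HTRF emission ratio (665/620 nm) plus the 620 nm donor channel, each fitted to the Hill equation to give AC50. Cells were CHO-M1 given compounds up to 46 uM and a 30 min carbachol stimulation at 37C.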
* hit, by the source's call; ? = inconclusive; . = no result given; [ ] = remark or other dose. Most compounds without a hit are left out; they make up all but 11% or so of the library. Unless noted, the call rests on the fitted dose curve; in most records, active means well fitted curve in the direction sought with a large enough effect; inconclusive means small, poorly fitted or top-dose-only effect, or another doubt; inactive means no such curve, though single readings can be large; an effect the other way counts as inactive or inconclusive. Unless noted, on the % scale 0 is the no-effect control and ±100 the full control effect.

SMILES | ALDH1A1 inh | PNC inhibitor | 12-hLO inh | HPGD inh | IMPase Li cell | IMPase inh
O=C(CN1CCN(S(=O)(=O)c2ccccc2F)CC1)Nc1ccccc1C(=O)c1ccccc1 | 2.8µM* | . | . | . | 15% | .
CCC(C)Oc1cccc(C(=O)Nc2ccccc2N2CCOCC2)c1 (configuration not stated) | ? | -87* | 2% | -18% | 21%[38.3 µM] | 11
COc1ncc2nc(-c3cn(C)c4ccccc34)c(=O)n(CCC#N)c2n1 | 0% | . | . | . | 2% | .
Fc1ccc(NC(=S)NC2CCN(Cc3ccccc3)CC2)cc1 | 14µM* | . | . | . | 1% | .
O=C(NCc1ccc2c(c1)OCO2)c1ccc(CS(=O)(=O)c2cccc(C(F)(F)F)c2)o1 | -9% | -23 | -13% | -11% | 3%[38.3 µM] | -13
CCOC(=O)C1=C(C)C(c2ccc(OC)cc2)NC(=S)N1 (configuration not stated) | 2.2µM* | ? | -6% | -9% | 17%[38.3 µM] | 3
CCOc1ccc(NS(=O)(=O)c2ccc(N)cc2)cc1 | 6% | 25 | -4% | -10% | 34%[38.3 µM] | 1
O=C(NCc1ccco1)c1nc2c(nnn2Cc2ccccc2Cl)c(=O)[nH]1 | -1% | 2 | -1% | 14µM* | 1% | -3
CC[C@@H]1CN2CCc3cc(OC)c(OC)cc3[C@H]2C[C@@H]1C[C@@H]1NCCc2cc(OC)c(OC)cc21 | . | . | -5% | . | . | 3
Clc1ccc(N2COC3c4cccc5cccc(c45)C32)cc1 (configuration not stated) | -12% | -100* | 2% | -13% | 11% | 3
CCCCNC(=O)CCNS(=O)(=O)c1ccc(C)cc1 | -8% | ? | -6% | -1% | 14%[38.3 µM] | 3
CNC(=O)c1ccc(Nc2nnc(-c3ccc(C)c(S(=O)(=O)N4CCOCC4)c3)c3ccccc23)cc1 | . | . | . | . | . | -11
Cc1ccc(C)c(N=C2CCCN2Cc2ccccc2)c1C#N | -4% | -119* | -4% | -5% | 15% | 19
COCCNc1nc(-c2ccccc2CN(C)C)nc2ccccc12 | 7% | . | 5% | -9% | -4% | .
CCOC(=O)c1[nH]c(C)c(/C=N/O)c1C | 3% | -115* | 7% | ? | 0%[38.3 µM] | 2
CC1CN(C2CCN(S(=O)(=O)c3ccc(F)cc3)CC2)CC(C)O1 (configuration not stated) | 25µM* | -30 | -5% | -2% | 23%[38.3 µM] | 2
COc1cc(NCC[C@@H]2CCCCN2)c2ncccc2c1 | -1%[13.5 µM] | . | -1%[11.4 µM] | -14% | 5% | .
Cc1cc([N+](=O)[O-])ccc1NC(=O)c1ccco1 | 16µM* | . | . | . | 15% | .
COC(=O)CCS(=O)(=O)c1ccc(NC(C)=O)cc1 | 4% | -11 | 13% | -13% | -13%[38.3 µM] | 3
Cc1cc(C)n(-c2nc3cc(Cl)ccc3nc2Nc2ccc(C)c(F)c2)n1 | . | . | . | . | . | 13
COc1ccc(NC(=O)c2cc3c(s2)CCC(C)C3)cc1S(=O)(=O)N1CCOCC1 (configuration not stated) | 16µM* | ? | -2% | -12% | 15% | .
COCCn1c(C)cc(C2=NNC(=NC3CC3)SC2)c1C | -3% | . | . | . | 4% | .
CCN(C(=O)CCc1nc(-c2ccccc2F)no1)c1cc(OC)ccc1OC | ? | 6 | -2% | 22µM* | 22%[38.3 µM] | 2
O=[N+]([O-])c1ccc(NC(=S)NCc2ccncc2)cc1 | 11µM* | . | . | . | 8% | .
CC1(C(=O)OCc2cc(=O)n3cc(Br)ccc3n2)CC1(Cl)Cl (configuration not stated) | 20µM* | . | . | . | -27% | .
SMILES | ALDH1A1 inh | PNC inhibitor | 12-hLO inh | HPGD inh | IMPase Li cell | IMPase inh
Cc1[nH]c2ccccc2c1C1(O)C(=O)N(Cc2ccc3c(c2)OCO3)c2ccccc21 (configuration not stated) | 0.71µM* | ? | -22% | -19% | 14%[38.3 µM] | -11
O=C(CCCCCn1c(=S)[nH]c2ccc(N3CCOCC3)cc2c1=O)NCc1ccc(Cl)cc1 | ? | . | . | . | 11µM* | .
C=CCNC(=O)/C(=C/c1cn(-c2ccccc2)nc1-c1cccc([N+](=O)[O-])c1)NC(=O)c1ccccc1 | 1µM* | 14 | -1% | . | . | 0
CCCCC(=O)/C=C/n1c(=S)oc2ccccc21 | 11µM* | -116* | 2% | ? | 0% | .
CCOc1cc(N2CCOCC2)c(OCC)cc1NC(=O)Cc1cccc(OC)c1 | -3% | -12 | -11% | . | . | 5
Cc1ccc(C(=O)CC(=O)c2cc(Cl)ccc2O)cc1 | -2% | 23 | ? | 28µM* | 14%[38.3 µM] | 3
Cc1cc(=O)c2n(Cc3ccc(Cl)cc3)nc[n+]2[nH]1 | 20µM* | 27 | 4% | -8% | 21%[38.3 µM] | 0
COC(=O)c1ccc2c(c1O)C(=O)c1ccccc1C2=O | 11% | -28 | -9% | -17% | 34%[38.3 µM] | 0
Cc1cccc(-c2nnc(SCC#N)n2-c2ccccc2)c1 | -4% | -27 | -6% | -2% | 4%[38.3 µM] | -13
CCn1ncc(CNC(=O)c2cccc([N+](=O)[O-])c2)c1C | 12% | -92* | -6% | -2% | 2% | -10
Cc1ccc(S(=O)(=O)NC(=O)OC23COCN2COC3)cc1 | 9%[13.5 µM] | . | 0%[11.4 µM] | -6% | 3% | .
COc1ccccc1/C=C/C1(C(=O)NC2CCCC2)CC(=O)N1c1ccc(F)cc1 (configuration not stated) | 32µM* | -26 | 3% | -12% | 11% | 0
CCC(=O)N1C(=O)C2(Nc3ccccc3N2)c2ccccc21 | 5% | . | . | . | 2% | .
O=C(Nc1cccc(O)c1)N1CCOCC1 | -3% | -100* | -3% | -9% | 6% | -7
Cc1ccc(S(=O)(=O)NC(CN2CCOCC2)=NCCNS(=O)(=O)c2ccccc2)cc1 | 2.5µM* | 17 | 1% | -13% | 7% | -4
Cc1cc([N+](=O)[O-])cnc1NC(C)c1ccccc1 (configuration not stated) | 22µM* | 61 | -3% | -16% | 9%[38.3 µM] | 1
S=C(c1ccc(N2CCCC2)cc1)N1CCCCC1 | 20µM* | 12 | -7% | 14µM* | 30%[38.3 µM] | 10
CCC(=O)N(CC(=O)Nc1sc(C)c(C)c1C(N)=O)C1CCCC1 | 8.9µM* | . | . | . | -2% | .
CC=C(Cl)Cl | 0% | . | 0% | 0% | -11% | .

Source: PubChem BioAssay
